# Data as given in PubChem BioAssay (NCATS).
# Records with an inconclusive call do not appear. Unmarked numbers belong to inactive results. The source made the active and inactive calls. Calls come from the whole dose curve; as a rule, active = well fitted cell-killing curve with a large enough effect; inconclusive = small, poorly fitted or top-dose-only effect, or effect the other way; inactive = no such curve, though single readings can be large or run the other way.
# Assay: Quantitative High-Throughput drug screen in 47 multiple myeloma cell lines against the NCATS MIPE library collection: KHM11_PLB cell viability assay (AID 1918962); note: nearly all actives have a fitted effect of over 35% in size
# Settings: KHM11 myeloma cell viability, CellTiter-Glo ATP luminescence, 48 h; series mostly up to 45.8 µM; viability, % of DMSO control: at the top concentration
# Excerpt: PI: Beverly A. Mock Ph.D.
# Laboratory of Cancer Biology and Genetics,
# Center for Cancer Research, National Cancer Institute,
# National Institute of Health, Bethesda, Maryland
# Drug resistance and disease progression are common in multiple myeloma (MM) patients, underscoring the need for new therapeutic combinations. […] We hypothesized that effective combinations would reduce MYC expression and enhance p16 activity. […] These preclinical data identify potentially useful drug combinations for evaluation in drug-resistant MM and reveal potential mechanisms of combined drug sensitivity.
# Described herein is the primary MIPE qHTS used to cherrypick compounds. Validated compounds were then further tested for potential synergistic activiy.
# [1] Peat TJ, Gaikwad SM, Dubois W, Gyabaah-Kessie N, Zhang S, Gorjifard S, Phyo Z, Andres M, Hughitt VK, Simpson RM, Miller MA, Girvin AT, Taylor A, Williams D, D'Antonio N, Zhang Y, Rajagopalan A, Flietner E, Wilson K, Zhang X, Shinn P, Klumpp-Thomas C, McKnight C, Itkin Z, Chen L, Kazandijian D, Zhang J, Michalowski AM, Simmons JK, Keats J, Thomas CJ, Mock BA. Drug combinations identified by high-throughput screening promote cell cycle transition and upregulate Smad pathways in myeloma. Cancer Lett. 2023 Aug 1;568:216284. doi: 10.1016/j.canlet.2023.216284. Epub 2023 Jun 24. PMID: 37356470; PMCID: PMC10408729.
# SEQUENCE No. (e.g., 1, 2, 3, etc.); […] (e.g., Cells, Incubation, Reagent, etc.); VALUE and DESCRIPTION.
# 1; Cells; 5 uL; white, solid bottom 1536-well Greiner assay plate.
# 2; Compounds; 23 nL; Kalypsis pin tool (Wako USA) equipped with a 1536-well pin head to transfer to the assay plates.
# 3; Incubation; 48 hours; 37C incubation.
# 4; Reagent;5uL; CellTiter Glo (Promega).
# 5; Detector; 425V; Luminescence; Viewlux PerkinElmer.
# NOTES (numbers refer to Sequence numbers above)
# 1. The cell-based screening methods employed in this study were like those previously published. Briefly, the corresponding myeloma cell lines were screened in 1,536-well plates with 500 cells, 5-uL per well for inhibition of cell viability (assessed by measuring ATP levels with CellTiterGlo).
# 2. NCATS MIPE 4.0 library of approved and investigational drugs were added using the Kalypsis pin tool. Wells treated with DMSO only for 100% viability and media only wells for 0% viability were used as controls.
# 3. The assay plates were covered and incubated for 48 hours in a 37C, 5% CO2 incubator with controlled humidity.
# 4. After 48 hours, CellTilter-GloTM luminescent substrate mix (Promega) reagent was added to the assay plate and plates we incubated for 5 min at room temperature.
# 5. Signal was measured as median relative luminescence units on a ViewLux (PerkinElmer) multiplate reader.
# [1] Heske CM, Davis MI, Baumgart JT, Wilson K, Gormally MV, Chen L, Zhang X, Ceribelli M, Duveau DY, Guha R, Ferrer M, Arnaldez FI, Ji J, Tran HL, Zhang Y, Mendoza A, Helman LJ, Thomas CJ. Matrix Screen Identifies Synergistic Combination of PARP Inhibitors and Nicotinamide Phosphoribosyltransferase (NAMPT) Inhibitors in Ewing Sarcoma. Clin Cancer Res. 2017 Dec 1;23(23):7301-7311. doi: 10.1158/1078-0432.CCR-17-1121. Epub 2017 Sep 12. PMID: 28899971; PMCID: PMC6636827.
# Potency is the fitted concentration of half-maximal effect.
SMILES,Potency,"viability, % of DMSO control"
CC(=O)NCC(=O)N1[C@H]2CC[C@H]1c1cc(Nc3ncc(C(F)(F)F)c(NC4CCC4)n3)ccc12,526 nM (active),–
C[C@@]12C[C@@]3(O)O[C@@H](O1)[C@]1(COC(=O)c4ccccc4)[C@@H]3C[C@@]12O[C@@H]1O[C@H](CO)[C@@H](O)[C@H](O)[C@@H]1O,–,106%
CN(CC(=O)N(Cc1ccc(C2CCCCC2)cc1)c1ccc(C(=O)O)c(O)c1)S(=O)(=O)c1c(F)c(F)c(F)c(F)c1F,14800 nM (active),–
COC[C@H](NC(=O)c1cnc(C)s1)C(=O)N[C@@H](COC)C(=O)N[C@@H](Cc1ccccc1)C(=O)[C@@]1(C)CO1,66.2 nM (active),–
CC(=O)N[C@H]1[C@@H]([C@H](O)[C@H](O)CO)OC(C(=O)O)=C[C@@H]1N=C(N)N,–,111%
c1coc(CNc2ncnc3nc[nH]c23)c1,–,86.7%
C[C@H](NC(=O)[C@@H](O)c1cc(F)cc(F)c1)C(=O)N[C@@H]1C(=O)N(C)c2ccccc2-c2ccccc21,–,99.7%
CCC[C@H]1C[C@H](C(=O)N[C@@H]([C@@H]2O[C@@H](SC)[C@@H](O)[C@@H](O)[C@@H]2O)[C@H](C)Cl)N(C)C1,–,95.5%
c1cc(N[C@@H]2CCNC2)nc(-c2cnc3ccc(-c4cn[nH]c4)cn23)c1,3320 nM (active),–
CC(=O)SCC(Cc1ccccc1)C(=O)NCC(=O)OCc1ccccc1 (stereo not given),7430 nM (active),–
Nc1nc(N)c2nc(-c3cccc(O)c3)c(-c3cccc(O)c3)nc2n1,3320 nM (active),–
COC(=O)C=CC(=O)OC,18700 nM (active),–
CC(=O)N1CCN(c2ccc(OCc3nn(C)c(C)c3-c3cccc4c(CCCOc5cccc6ccccc56)c(C(=O)O)n(Cc5cccnc5)c34)cc2)CC1,2350 nM (active),–
NC1=N[C@H]2[C@H](CS[C@H]2CCCCC(=O)O)N1,–,111% [at 23.2 µM]
CC[C@H](CC[C@@H](C)[C@H]1CC[C@H]2[C@@H]3CC=C4C[C@@H](O)CC[C@]4(C)[C@@H]3CC[C@]12C)C(C)C,–,93.2%
CCCCC(=O)O[C@]1(C(=O)CO)[C@@H](C)C[C@H]2[C@@H]3CCC4=CC(=O)C=C[C@]4(C)[C@@]3(F)[C@@H](O)C[C@@]21C,–,107%
Cc1cnc(Nc2ccc(N3CCN(C)CC3)cc2)nc1Nc1cccc(S(=O)(=O)NC(C)(C)C)c1,1870 nM (active),–
CC(C)NC[C@@H](C(=O)N1CCN(c2ncnc3c2[C@H](C)C[C@H]3O)CC1)c1ccc(Cl)cc1,14800 nM (active),–
C[C@]12CC[C@@H]3c4ccc(O)cc4CC[C@H]3[C@H]1CC[C@H]2O,4690 nM (active),–
CN(C)CC(=O)N1CCC(c2ccc(NC(=O)c3ncc(C#N)[nH]3)c(C3=CCCCC3)c2)CC1,20900 nM (active),–

SMILES,Potency,"viability, % of DMSO control"
COc1ccnc2[nH]cc(C(=O)C(=O)N3CCN(C(=O)c4ccccc4)C[C@@H]3C)c12,–,138%
CN(C)c1ccc2cc(C(=O)N[C@@H](CCCN=C(N)CCl)C(=O)NCc3ccccc3)ccc2c1,16600 nM (active),–
C[C@@H](Cc1cc2c(c(C(N)=O)c1)N(CCCO)CC2)NCCOc1ccccc1OCC(F)(F)F,–,91.3%
COc1cccc2c1C(=O)c1c(O)c3c(c(O)c1C2=O)C[C@@](O)(C(=O)CO)C[C@H]3O[C@H]1C[C@H](N)[C@H](O)[C@H](C)O1,332 nM (active),–
NC(=O)Nc1sc(-c2ccc(F)cc2)cc1C(N)=O,833 nM (active),–
COc1ccc(Nc2cc(-c3cnc(N)nc3)nc(N3CCOCC3)n2)cn1,4180 nM (active),–
COC(=O)[C@H](CCCN=C(N)N)NS(=O)(=O)c1ccc(C)cc1,–,106%
CC(C)(O)Cn1c(NC(=O)c2ccc(-c3cn[nH]c3)s2)nc2cc(CN3CCOCC3)ccc21,296 nM (active),–
CS[C@H]1SC[C@@H]2C(=O)N(C)[C@H](C(C)C)C(=O)OC[C@H](NC(=O)c3cnc4ccccc4n3)C(=O)N[C@H](C)C(=O)N(C)[C@@H]1C(=O)N(C)[C@H](C(C)C)C(=O)OC[C@H](NC(=O)c1cnc3ccccc3n1)C(=O)N[C@H](C)C(=O)N2C,9.3 nM (active),–
COc1cc2c(cc1OC)[C@@H]1C(=O)c3ccc4c(c3O[C@@H]1CO2)C=CC(C)(C)O4,4180 nM (active),–
CCNC(=O)c1cc2c(-c3cc(OCCN4CCCC4)c(Cl)cc3Cl)nc(N)nc2s1,590 nM (active),–
CCc1cnn2c(NCc3ccc[n+]([O-])c3)cc(N3CCCC[C@@H]3CCO)nc12,18.7 nM (active),–
COc1cc(C(C)C)c(Oc2cnc(NC(CO)CO)nc2N)cc1I,–,160%
CNC(=O)c1ccc(Nc2cc(Nc3ccccc3S(=O)(=O)C(C)C)c3cc[nH]c3n2)nc1,833 nM (active),–
N#CC(=C(O)c1ccc(Cl)cc1Cl)c1nc2cc(Cl)ccc2c(=O)[nH]1,–,111%
O=C1c2cccc(O)c2C(=O)c2c(O)cc(CO)cc21,–,98.3%
COC1=C2C[C@@H](C)C[C@H](OC)[C@@H](O)[C@@H](C)C=C(C)[C@H](OC(N)=O)[C@@H](OC)C=CC=C(C)C(=O)NC(=CC1=O)C2=O,132 nM (active),–
CCN(CC)CCNC(=O)c1c(C)[nH]c(C=C2C(=O)Nc3ccc(F)cc32)c1C,1080 nM (active),–
COc1ccc(C[C@@H](C)[C@@H](C)Cc2ccc(OC)c(OC)c2)cc1OC,148 nM (active),–
COc1cc(C(=O)NC2CCN(C)CC2)ccc1Nc1ncc2c(n1)N(C1CCCC1)CCC(=O)N2C(C)C,14800 nM (active),–
